Measurements from PubChem BioAssay AID1159580 (chemical genetic matrix, 2015).
Values joined by “and” are separate entries in the source; they are usually repeats but may differ in a detail not shown here. Equal entries are not always repeated. The whole screen tested about 5,500 compounds, of which about 2,000 (36%) were called active. About 18% were inconclusive and are not listed. Rule as the data show it: active = normalized growth mostly below about 0.91 (no sharp cut-off); inconclusive = no clear call, values can overlap the other calls; inactive = mostly above about 0.92. This is one part of the list.

Assay: chemical genetic growth profiling, strain panel (AID 1159580);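 also: tested at 20 µM; growth read once vehicle control cultures reached saturation at 30 °C; 1 = growth at the plate median or of vehicle wells; lower values mean less growth of the strain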
Conditions: S. cerevisiae deletion strains, growth OD

Measured: normalized growth

CC1CCC2(OC1)OC1CC3C4CC[C@H]5C[C@@H](O)CC[C@]5(C)C4CC(=O)[C@]3(C)C1C2C (stereo partly specified)
inactive: locus YAL013W, strain DEP1, hits give low values 1.01 | locus YAL021C, strain ccr4, hits give low values 0.997 | locus YAL026C, strain drs2, hits give low values 1.03 | locus YAL030W, strain snc1, hits give low values 1.01 | locus YBL061C, strain skt5, hits give low values 1.02 | locus YBR009C, strain hhf1, hits give low values 0.983 | locus YBR021W, strain FUR4, hits give low values 0.991 | locus YBR023C, strain chs3, hits give low values 1.02 | locus YBR171W, strain sec66, hits give low values 1.02 | locus YBR229C, strain ROT2, hits give low values 1.01 | locus YBR231C, strain swc5, hits give low values 0.996 | locus YBR279W, strain paf1, hits give low values 1.01 | locus YCL011C, strain gbp2, hits give low values 1.04 | locus YCL016C, strain dcc1, hits give low values 1.01 | locus YCL029C, strain bik1, hits give low values 0.973 | locus YCL061C, strain MRC1, hits give low values 1.02 | locus YCL069W, strain vba3, hits give low values 1.02 | locus YCR088W, strain abp1, hits give low values 1.03 | locus YDL005C, strain med2, hits give low values 1.01 | locus YDL035C, strain GPR1, hits give low values 1.01 | locus YDL040C, strain nat1, hits give low values 1.01 | locus YDL074C, strain BRE1, hits give low values 0.974 | locus YDL101C, strain DUN1, hits give low values 1.01 | locus YDL134C, strain PPH21, hits give low values 1.01 | locus YDL185W, strain tfp1, hits give low values 0.981 | locus YDL192W, strain arf1, hits give low values 0.992 | locus YDR001C, strain nth1, hits give low values 1.01 | locus YDR069C, strain doa4, hits give low values 1 | locus YDR101C, strain arx1, hits give low values 0.974 | locus YDR137W, strain rgp1, hits give low values 1.02 | locus YDR150W, strain NUM1, hits give low values 1.01 | locus YDR159W, strain sac3, hits give low values 0.962 | locus YDR162C, strain NBP2, hits give low values 1.01 | locus YDR195W, strain ref2 1.04 | locus YDR297W, strain sur2, hits give low values 0.995 | locus YDR318W, strain mcm21, hits give low values 0.975 | locus YDR334W, strain swr1, hits give low values 1.01 | locus YDR335W, strain msn5, hits give low values 1.02 | locus YDR388W, hits give low values 0.982 | locus YDR392W, strain spt3, hits give low values 0.866 | locus YDR502C, strain sam2, hits give low values 0.98 | locus YEL003W, strain gim4, hits give low values 0.999 | locus YEL037C, strain rad23, hits give low values 1.02 | locus YEL061C, strain CIN8 (second series), hits give low values 1.01 | locus YEL061C, strain CIN8, hits give low values 1.01 | locus YER015W, strain faa2, hits give low values 1 | locus YER016W, strain bim1, hits give low values 1.01 | locus YER110C, hits give low values 0.978 | locus YER111C, strain swi4, hits give low values 1.01 | locus YER155C, strain BEM2 (second series), hits give low values 0.97 | locus YER155C, strain BEM2, hits give low values 1.01 | locus YER167W, strain BCK2, hits give low values 1.01 | locus YFR010W, strain ubp6, hits give low values 0.997 | locus YGL078C, strain dbp3, hits give low values 0.982 | locus YGL086W, strain mad1, hits give low values 0.998 | locus YGL167C, strain pmr1, hits give low values 1.01 | locus YGL173C, strain kem1, hits give low values 0.992 | locus YGL227W, strain vid30, hits give low values 1.02 | locus YGL240W, strain doc1, hits give low values 1 | locus YGL248W, strain PDE1, hits give low values 1.02 | locus YGL253W, strain hxk2, hits give low values 1.01 | locus YGR078C, strain PAC10, hits give low values 0.989 | locus YGR135W, strain pre9, hits give low values 0.987 | locus YGR229C, strain SMI1, hits give low values 1 | locus YGR252W, strain gcn5, hits give low values 0.992 | locus YHR013C, strain ard1, hits give low values 1.02 | locus YHR027C, strain rpn1, hits give low values 1.02 | locus YHR030C, strain SLT2, hits give low values 1.01 and 0.963 | locus YHR079C, strain IRE1 (second series), hits give low values 0.988 | locus YHR079C, strain IRE1, hits give low values 0.962 | locus YHR094C, strain hxt1, hits give low values 0.991 | locus YHR129C, strain ARP1, hits give low values 1 | locus YHR142W, strain chs7, hits give low values 1.03 | locus YHR200W, strain rpn10, hits give low values 0.987 | locus YIL066C, strain RNR3, hits give low values 1.01 | locus YIL073C, strain SPO22, hits give low values 0.983 | locus YIL125W, strain kgd1, hits give low values 0.989 | locus YIR030C, strain dcg1, hits give low values 0.984 | locus YJL092W, strain hpr5, hits give low values 1.01 | locus YJL095W, strain BCK1 (second series), hits give low values 1.01 | locus YJL095W, strain BCK1, hits give low values 1 and 0.964 | locus YJL115W, strain asf1, hits give low values 1.03 | locus YJL129C, strain trk1, hits give low values 1.04 | locus YJL134W, strain LCB3, hits give low values 1.01 | locus YJL154C, strain vps35, hits give low values 1.03 | locus YJL164C, strain tpk1, hits give low values 0.989 | locus YJL166W, strain qcr8, hits give low values 1 | locus YJL168C, strain set2, hits give low values 0.986 | locus YJL187C, strain SWE1 (second series), hits give low values 0.997 | locus YJR043C, strain POL32, hits give low values 1 | locus YJR066W, strain TOR1, hits give low values 0.927
